Test results taken from PubChem BioAssay (NCATS).
Results filed as inconclusive are left out. A call without a number means that no potency is given here. Activity calls are given as the source filed them. Calls follow the shape of the dose curve; as a rule, active = well fitted inhibition curve with a large enough effect; inconclusive = small, poorly fitted or top-dose-only effect; inactive = flat fitted curve, though single readings scatter.

Biological target: Glutathione peroxidase 1 (Homo sapiens) (UniProt P07203)
Sequence (P07203 whole entry, looked up): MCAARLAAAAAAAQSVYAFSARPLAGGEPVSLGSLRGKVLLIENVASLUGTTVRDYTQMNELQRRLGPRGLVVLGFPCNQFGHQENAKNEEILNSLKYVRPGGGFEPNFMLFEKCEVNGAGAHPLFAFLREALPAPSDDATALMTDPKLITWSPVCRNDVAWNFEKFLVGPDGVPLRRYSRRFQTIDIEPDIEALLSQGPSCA
Assay: Primary qHTS Assay for Inhibitors of Recombinant Selenoprotein Glutathione Peroxidase 1 (GPX1) (AID 1845191); also: nearly all actives have a fitted effect of over 65% in size
How it was run: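 Recombinant GPX1 (10 nM final) was preincubated with compound for 30 min at room temperature, then reacted with 1 mM GSH, 0.5 mM CHP, 0.5 mM NADPH and 100 nM glutathione reductase; NADPH fluorescence (340/450 nm) was read at 0 and 15 min.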
Potency is read from the fitted curve at half-maximal effect.

COc1cc(C)c(C(=O)O[C@H]2[C@@H](O)[C@H](n3ccc(=O)[nH]c3=O)O[C@@H]2CO)c(OC)c1
Potency: inactive

CCOc1cc2ncc(C#N)c(Nc3ccc(OCc4ccccn4)c(Cl)c3)c2cc1NC(=O)/C=C/CN(C)C
Potency: inactive

CC(=O)[C@@H]1CC[C@]2(C(=O)O)CC[C@]3(C)C(CCC4[C@@]5(C)CC[C@H](O)C(C)(C)C5CC[C@]43C)C12 (stereo not given in full)
Potency: inactive

C=CC1C(O[C@@H]2O[C@H](CO)[C@@H](O)[C@H](O)[C@H]2O)OC=C(C(=O)OC)C1CC(=O)O (stereo not given in full)
Potency: inactive

CC(CO[C@@H]1O[C@H](COC(=O)/C=C/c2ccc(O)c(O)c2)[C@@H](O)[C@H](O)[C@H]1O)C1(O)COC(=O)C1 (stereo not given in full)
Potency: inactive

CC1(O)CCC2C(C(=O)O)=COC(OC3OC(CO)C(O)C(O)C3OC(=O)/C=C/c3ccc(O)cc3)C21 (stereo not given)
Potency: inactive

COC(=O)CC[C@@H](C)[C@H]1CC[C@H]2[C@@H]3CC(=O)[C@H]4C[C@H](OC(C)=O)CC[C@]4(C)[C@H]3CC[C@]12C
Potency: inactive

CCNC(=O)[C@@H]1CCCN1C(=O)[C@H](CCCN=C(N)N)NC(=O)[C@H](CC(C)C)NC(=O)[C@@H](C)NC(=O)[C@H](Cc1ccc(O)cc1)NC(=O)[C@H](CO)NC(=O)[C@H](Cc1c[nH]c2ccccc12)NC(=O)[C@H](Cc1cnc[nH]1)NC(=O)[C@@H]1CCC(=O)N1
Potency: inactive

CC[C@@H](C(=O)O)[C@@H]1O[C@@H]([C@@H](C)[C@H](O)[C@H](C)C(=O)[C@H](CC)[C@H]2O[C@]3(C=C[C@@H](O)[C@]4(CC[C@@](C)([C@H]5CC[C@](O)(CC)[C@H](C)O5)O4)O3)[C@H](C)C[C@@H]2C)[C@@H](C)C[C@@H]1C
Potency: inactive

CC(C#N)C(C)O[C@@H]1O[C@H](CO)[C@@H](O)[C@H](O)[C@H]1O (stereo not given in full)
Potency: inactive

CC1CCC2(C(=O)OC3OC(COC4OC(CO)C(O)C(O)C4O)C(O)C(O)C3O)CCC3(C)C(=CCC4C5(C)CCC(O)C(C)(C(=O)O)C5CCC43C)C2C1(C)O (stereo not given)
Potency: inactive

CC1(C)S[C@@H]2[C@H](NC(=O)C(C(=O)O)c3ccsc3)C(=O)N2[C@H]1C(=O)O (stereo not given in full)
Potency: inactive

CC(=O)OC(CSC1CCC(=O)OC(C)CCC(=O)C1)C(=O)O (stereo not given)
Potency: inactive

COc1cc(C2Oc3c(O)cc(CCCO)cc3C2CO)ccc1O[C@H]1O[C@H](C)[C@@H](O)[C@H](O)[C@@H]1O (stereo not given in full)
Potency: inactive

CC(=O)OC[C@]12[C@H](OC(C)=O)C(=O)[C@@H]3[C@@H](OC(C)=O)[C@@]14O[C@@]3(C)COC(=O)c1cccnc1[C@@H](C)[C@H](C)C(=O)O[C@@H]([C@H](OC(C)=O)[C@@H]2OC(C)=O)[C@]4(C)O
Potency: inactive

CC(C)C(=O)c1cn(CC(=O)COc2ccc(Oc3ccccc3)cc2)c2ccc(C(=O)O)cc12
Potency: inactive

CC[C@H]1OC(=O)[C@H](C)[C@@H](OC2C[C@@](C)(OC)[C@@H](O)[C@H](C)O2)[C@H](C)[C@@H](OC2O[C@H](C)C[C@H](NC)[C@H]2O)[C@](C)(O)C[C@@H](C)CN(C)[C@H](C)[C@@H](O)[C@]1(C)O (stereo not given in full)
Potency: inactive

O=C(C1CC1)N1CC[C@@H](Cc2n[nH]c(=O)n2-c2ccc(-c3ccc4occc4c3)cc2)C1
Potency: inactive

O=C1Nc2ccc(O)cc2O[C@H]1O[C@@H]1O[C@H](CO)[C@@H](O)[C@H](O)[C@H]1O
Potency: inactive

CC1=C2C3OC(=O)C(C)C3(O)CCC2(C)CCC1=O (stereo not given)
Potency: inactive

C=C1CC[C@@H]2[C@](C)(CC[C@H](O)[C@@]2(C)CCC=C(C)C)[C@@H]1Cc1c[nH]c2ccccc12
Potency: inactive

O=C(O)c1ccc(CCCc2ccc(OCCc3ccc(F)cc3)cc2)o1
Potency: inactive

CCC/C=C/C(=O)O[C@H]1CC(C)(C)CC2[C@]13[C@H](O)O[C@@]21CCC2[C@@]4(C)CC[C@H](O[C@@H]5O[C@H](C(=O)O)[C@@H](O)[C@H](O[C@@H]6O[C@H](CO)[C@H](O)[C@H](O)[C@H]6O[C@@H]6O[C@@H](C)[C@H](O)[C@@H](O)[C@H]6O[C@@H]6OC[C@](O)(CO)[C@H]6O)[C@H]5O[C@@H]5O[C@H](CO)[C@H](O)[C@H](O)[C@H]5O)C(C)(C)C4CC[C@@]2(C)[C@]1(C)C[C@H]3OC(C)=O (stereo not given in full)
outcome: inactive [at 9.52 µM]

CCCCCCCCCCCC[n+]1ccc2ccccc2c1
Potency: inactive

CC1=CCC2C(C)(CO)CCCC2(C)C1CC12OC1C(O)C(CO)=CC2O (stereo not given)
Potency: inactive

NCc1ccccc1CC(=O)N[C@@H]1C(=O)N2C(C(=O)O)=C(CSc3nnnn3CC(=O)O)CS[C@H]12
Potency: 5.08 µM (active)

COc1cc2c(cc1OC)CN(C(=O)[C@@H](NCc1ccncc1)C(C)(C)C)CC2
Potency: inactive

OCCc1ccc(O[C@@H]2O[C@H](CO)[C@@H](O)[C@H](O)[C@H]2O)c(O)c1
Potency: inactive

CC1CCC2C(C(=O)O)=CC3C(O)C(C)(C)CC123 (stereo not given)
Potency: inactive

C[C@@H]1O[C@@H](OC[C@H]2O[C@@H](OCC3CCC4CC3C4(C)C)[C@H](O)[C@@H](O)[C@@H]2O)[C@H](O)[C@H](O)[C@H]1O (stereo not given in full)
Potency: inactive

COc1cc(/C=C/CO)ccc1O[C@@H]1O[C@H](CO)[C@@H](O)[C@H](O)[C@H]1O
Potency: inactive

Cn1c(=O)c2nc(/C=C/c3cccc(Cl)c3)n(C)c2n(C)c1=O
Potency: inactive

C[C@@H]1C[C@H]2[C@@H]3CCC4=CC(=O)C=C[C@]4(C)[C@@]3(F)[C@@H](O)C[C@]2(C)[C@@]1(O)C(=O)COP(=O)(O)O
Potency: inactive

CC1CCC2C(C)(C)CC(C)(CO)C2(O)C1C(=O)O (stereo not given)
Potency: inactive

CCOC(=O)c1ccnc(CNCC(=O)N(CC)CCN(C)C)c1
Potency: inactive
